These results are taken from ChEMBL document CHEMBL3988442, “University of Dundee, Small-Polar-MMV Screening Library” (2021).

For some of these results: Measured potencies and affinities stand elsewhere.

Common to all, as to parameters: scale not given: direction of the effect not stated beside the values
Test [1] concerns the target Protein translocase subunit SecA (Escherichia coli (strain K12)) (UniProt P10408). Kind of test: Assay to Identify E. coli SecA ATPase Inhibitors. The class given is functional. To be noted: 30 µM.
The target of test [2] is T1, Ubiquitin-activating enzyme e1, putative (Leishmania donovani (strain BPK282A1)) (UniProt E9BSI1).
T1 sequence (whole entry): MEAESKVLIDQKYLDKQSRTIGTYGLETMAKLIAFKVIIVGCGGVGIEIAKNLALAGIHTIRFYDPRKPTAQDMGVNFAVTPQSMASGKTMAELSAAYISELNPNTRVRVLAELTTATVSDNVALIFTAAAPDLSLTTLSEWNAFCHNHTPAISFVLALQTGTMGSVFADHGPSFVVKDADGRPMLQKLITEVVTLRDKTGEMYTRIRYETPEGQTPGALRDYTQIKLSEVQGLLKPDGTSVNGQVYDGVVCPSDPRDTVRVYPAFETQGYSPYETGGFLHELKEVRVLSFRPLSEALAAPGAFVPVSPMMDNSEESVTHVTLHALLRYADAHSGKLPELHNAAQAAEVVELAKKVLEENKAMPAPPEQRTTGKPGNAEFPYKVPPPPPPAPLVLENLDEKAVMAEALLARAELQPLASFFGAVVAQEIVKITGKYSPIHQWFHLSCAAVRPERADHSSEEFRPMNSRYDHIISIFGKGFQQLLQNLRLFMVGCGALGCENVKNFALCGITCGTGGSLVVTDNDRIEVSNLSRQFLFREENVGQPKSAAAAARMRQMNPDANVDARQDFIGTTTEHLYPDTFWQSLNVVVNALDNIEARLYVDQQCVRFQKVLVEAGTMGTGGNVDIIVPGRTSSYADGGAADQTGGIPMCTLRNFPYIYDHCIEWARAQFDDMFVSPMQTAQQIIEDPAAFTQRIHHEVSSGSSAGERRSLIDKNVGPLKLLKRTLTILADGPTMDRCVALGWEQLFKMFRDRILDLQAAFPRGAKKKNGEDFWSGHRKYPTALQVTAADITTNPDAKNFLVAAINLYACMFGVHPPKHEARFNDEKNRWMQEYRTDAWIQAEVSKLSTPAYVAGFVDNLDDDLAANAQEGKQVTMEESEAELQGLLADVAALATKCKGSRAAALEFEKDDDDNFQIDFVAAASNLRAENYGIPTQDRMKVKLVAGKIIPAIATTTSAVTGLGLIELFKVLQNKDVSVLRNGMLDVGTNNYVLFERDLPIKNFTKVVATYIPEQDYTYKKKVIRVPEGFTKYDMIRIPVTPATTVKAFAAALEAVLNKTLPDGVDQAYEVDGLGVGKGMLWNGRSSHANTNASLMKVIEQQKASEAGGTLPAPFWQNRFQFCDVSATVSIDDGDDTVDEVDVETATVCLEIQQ
The experiment in a line: Leishmania donovani Ubiquitin Activating Enzyme (LdE1). To be noted: 30 µM. Format: functional.

The target in test [3] is AMP-activated protein kinase, AMPK (Homo sapiens) (UniProt P54646+O43741+P54619+Q9UGJ0+Q9Y478+Q13131+Q9UGI9). The experiment in a line: AMP-dependent Kinase enzyme assay. An in vitro enzyme assay that detects ADP turnover that is directly proportional to AMPK activity. This uses naive AMPK that is activated during the assay with MK-8722. The class given is functional. The note with it: 30 µM.

The target in test [4] is Sialic acid-binding Ig-like lectin 9 (Homo sapiens) (UniProt Q9Y336). The experiment in a line: Hs-Siglec9 ALPHAscreen SOP 20170721. The note with it: 10 µM. (In Alpha technology, singlet oxygen from a donor bead excites a nearby acceptor bead.)
In the next test the test system is Trypanosoma cruzi. The experiment in a line: Trypanosoma cruzi phosphomannomutase and mannose-1-phosphate guanylyltransferase assay. The class given is functional. To be noted: 10 µM.
Test [5] deals with T2, Arginase-2, mitochondrial (Homo sapiens) (UniProt P78540).
T2 sequence (whole entry): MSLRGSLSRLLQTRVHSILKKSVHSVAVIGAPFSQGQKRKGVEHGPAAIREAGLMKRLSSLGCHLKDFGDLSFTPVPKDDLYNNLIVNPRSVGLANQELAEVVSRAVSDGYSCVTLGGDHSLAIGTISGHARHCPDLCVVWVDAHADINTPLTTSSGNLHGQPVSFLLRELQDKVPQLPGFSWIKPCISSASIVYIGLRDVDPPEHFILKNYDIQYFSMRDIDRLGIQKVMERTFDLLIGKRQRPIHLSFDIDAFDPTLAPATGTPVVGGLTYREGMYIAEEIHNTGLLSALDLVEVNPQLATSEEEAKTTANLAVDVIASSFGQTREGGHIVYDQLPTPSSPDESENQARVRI
The experiment in a line: in vitro enzyme assay to detect the production of urea directly proportional to the activity of Arginase II. Further: in the data most compounds retested in dose-response had high values. The class given is functional. The note with it: 33.3 µM.

Test [6] has as its target T3, Proteasome subunit beta (Trypanosoma cruzi) (UniProt O96673).
T3 sequence (whole entry): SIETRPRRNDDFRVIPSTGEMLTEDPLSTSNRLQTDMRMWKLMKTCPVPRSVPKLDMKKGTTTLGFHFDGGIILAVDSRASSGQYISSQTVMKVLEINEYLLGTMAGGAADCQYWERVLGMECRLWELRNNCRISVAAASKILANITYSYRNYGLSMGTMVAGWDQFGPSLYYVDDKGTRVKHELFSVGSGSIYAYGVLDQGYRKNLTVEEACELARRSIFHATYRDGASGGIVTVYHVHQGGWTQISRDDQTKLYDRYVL
The experiment in a line: Trypanosoma cruzi proteasome chymotrypsin-like activity (TcProtChymo) assay. Further: in the data most compounds retested in dose-response had high values. Format: functional. The note with it: 9.37 µM.

The species named for another test is Homo sapiens. The experiment in a line: To identify inhibition of the IFN signalling (Jak-Stat) pathway via expression of an eGFP reporter gene under the control of an IFN-stimulated response element (ISRE) containing MxA promoter. The class given is functional. The note with it: 30 µM.
Test [7] addresses T4, Tyrosyl-tRNA synthetase, putative (Trypanosoma cruzi (strain CL Brener)) (UniProt Q4DSP6).
T4 sequence (whole entry): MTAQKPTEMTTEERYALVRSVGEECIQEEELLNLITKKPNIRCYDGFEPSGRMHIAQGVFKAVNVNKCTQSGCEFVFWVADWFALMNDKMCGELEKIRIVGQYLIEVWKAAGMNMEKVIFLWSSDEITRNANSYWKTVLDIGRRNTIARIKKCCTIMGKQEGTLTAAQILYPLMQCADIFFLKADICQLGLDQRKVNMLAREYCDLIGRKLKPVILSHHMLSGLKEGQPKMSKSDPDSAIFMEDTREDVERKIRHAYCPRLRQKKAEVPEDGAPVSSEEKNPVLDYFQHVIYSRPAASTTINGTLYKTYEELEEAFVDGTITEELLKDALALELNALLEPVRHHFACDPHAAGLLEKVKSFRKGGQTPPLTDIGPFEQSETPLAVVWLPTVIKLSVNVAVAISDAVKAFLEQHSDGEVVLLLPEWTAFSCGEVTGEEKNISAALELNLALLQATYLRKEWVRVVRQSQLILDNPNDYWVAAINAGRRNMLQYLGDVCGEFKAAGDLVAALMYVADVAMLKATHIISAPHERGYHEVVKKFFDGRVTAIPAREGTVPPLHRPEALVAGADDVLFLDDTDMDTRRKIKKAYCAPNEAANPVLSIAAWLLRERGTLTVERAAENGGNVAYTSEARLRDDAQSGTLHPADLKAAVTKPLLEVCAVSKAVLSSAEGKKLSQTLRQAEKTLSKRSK
The experiment in a line: Trypanosoma cruzi tyrosyl tRNA synthetase (TcYRS) _High Tyrosine SOP. Further: in the data most compounds retested in dose-response had high values. Format: functional. To be noted: 30 µM.

Test [8] has as its target T4, Tyrosyl-tRNA synthetase, putative (Trypanosoma cruzi (strain CL Brener)). The experiment in a line: Trypanosoma cruzi tyrosyl tRNA synthetase (TcYRS) SOP. The class given is functional. To be noted: 30 µM.
Test [9] deals with Chromo domain-containing protein 1 (Saccharomyces cerevisiae (strain ATCC 204508 / S288c) (Baker's yeast)) (UniProt P32657). Kind of test: ScCHD-1 Enzyme Inhibition Assay. Further: in the data most compounds retested in dose-response had high values. The note with it: 30 µM. Format: functional.
Sequence of Chromo domain-containing protein 1 (Saccharomyces cerevisiae (strain ATCC 204508 / S288c) (Baker's yeast)) (P32657 whole entry, the tested form may be a part): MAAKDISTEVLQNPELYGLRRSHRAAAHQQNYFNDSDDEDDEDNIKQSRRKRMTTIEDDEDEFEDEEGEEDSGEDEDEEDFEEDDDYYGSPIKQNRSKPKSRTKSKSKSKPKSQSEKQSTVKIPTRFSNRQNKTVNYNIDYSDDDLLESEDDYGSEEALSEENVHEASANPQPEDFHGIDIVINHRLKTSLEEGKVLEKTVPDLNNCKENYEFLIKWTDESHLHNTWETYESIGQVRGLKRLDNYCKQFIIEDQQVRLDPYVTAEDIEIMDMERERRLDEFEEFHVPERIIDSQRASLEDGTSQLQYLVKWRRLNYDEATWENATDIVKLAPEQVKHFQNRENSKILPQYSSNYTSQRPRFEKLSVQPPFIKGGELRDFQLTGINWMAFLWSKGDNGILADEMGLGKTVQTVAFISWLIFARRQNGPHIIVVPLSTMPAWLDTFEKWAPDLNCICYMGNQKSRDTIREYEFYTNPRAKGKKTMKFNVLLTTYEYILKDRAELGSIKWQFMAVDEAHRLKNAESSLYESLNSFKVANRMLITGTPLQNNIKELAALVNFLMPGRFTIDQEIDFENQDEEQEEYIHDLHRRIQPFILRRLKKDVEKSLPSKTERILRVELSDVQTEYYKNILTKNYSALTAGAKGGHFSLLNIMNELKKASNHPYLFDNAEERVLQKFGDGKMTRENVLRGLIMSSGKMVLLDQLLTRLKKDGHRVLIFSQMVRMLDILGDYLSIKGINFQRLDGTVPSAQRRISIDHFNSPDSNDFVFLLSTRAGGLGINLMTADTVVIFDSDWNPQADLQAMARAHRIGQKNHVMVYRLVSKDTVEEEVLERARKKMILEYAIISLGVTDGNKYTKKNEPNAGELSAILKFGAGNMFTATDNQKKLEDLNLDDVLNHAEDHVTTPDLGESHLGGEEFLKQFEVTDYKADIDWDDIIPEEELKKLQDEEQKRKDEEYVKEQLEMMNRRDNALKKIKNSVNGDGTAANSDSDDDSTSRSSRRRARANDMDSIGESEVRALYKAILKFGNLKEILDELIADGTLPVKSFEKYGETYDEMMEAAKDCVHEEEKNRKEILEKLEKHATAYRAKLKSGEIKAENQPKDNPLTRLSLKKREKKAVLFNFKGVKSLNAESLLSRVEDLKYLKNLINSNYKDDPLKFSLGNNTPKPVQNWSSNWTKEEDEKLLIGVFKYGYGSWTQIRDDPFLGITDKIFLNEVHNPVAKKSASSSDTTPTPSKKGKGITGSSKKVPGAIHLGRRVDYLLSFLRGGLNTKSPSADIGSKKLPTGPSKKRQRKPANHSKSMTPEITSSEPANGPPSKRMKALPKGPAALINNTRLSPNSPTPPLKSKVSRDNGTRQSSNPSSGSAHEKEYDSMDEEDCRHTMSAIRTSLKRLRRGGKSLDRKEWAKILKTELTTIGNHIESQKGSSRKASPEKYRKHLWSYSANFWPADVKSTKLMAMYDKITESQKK

Sequence of Sialic acid-binding Ig-like lectin 9 (Homo sapiens) (Q9Y336 whole entry): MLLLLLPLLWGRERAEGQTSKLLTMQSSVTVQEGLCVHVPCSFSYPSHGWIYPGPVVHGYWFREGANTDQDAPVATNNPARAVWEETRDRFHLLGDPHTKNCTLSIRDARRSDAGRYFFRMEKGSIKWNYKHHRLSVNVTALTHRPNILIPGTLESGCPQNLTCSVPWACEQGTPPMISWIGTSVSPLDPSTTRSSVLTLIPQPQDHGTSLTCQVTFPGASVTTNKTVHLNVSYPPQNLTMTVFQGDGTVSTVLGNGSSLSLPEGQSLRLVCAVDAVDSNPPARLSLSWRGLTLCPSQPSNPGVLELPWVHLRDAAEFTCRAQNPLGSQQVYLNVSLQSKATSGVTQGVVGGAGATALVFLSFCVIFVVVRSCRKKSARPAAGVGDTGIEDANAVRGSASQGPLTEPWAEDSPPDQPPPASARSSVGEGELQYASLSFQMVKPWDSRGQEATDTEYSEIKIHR
Sequence of Protein translocase subunit SecA (Escherichia coli (strain K12)) (P10408 whole entry): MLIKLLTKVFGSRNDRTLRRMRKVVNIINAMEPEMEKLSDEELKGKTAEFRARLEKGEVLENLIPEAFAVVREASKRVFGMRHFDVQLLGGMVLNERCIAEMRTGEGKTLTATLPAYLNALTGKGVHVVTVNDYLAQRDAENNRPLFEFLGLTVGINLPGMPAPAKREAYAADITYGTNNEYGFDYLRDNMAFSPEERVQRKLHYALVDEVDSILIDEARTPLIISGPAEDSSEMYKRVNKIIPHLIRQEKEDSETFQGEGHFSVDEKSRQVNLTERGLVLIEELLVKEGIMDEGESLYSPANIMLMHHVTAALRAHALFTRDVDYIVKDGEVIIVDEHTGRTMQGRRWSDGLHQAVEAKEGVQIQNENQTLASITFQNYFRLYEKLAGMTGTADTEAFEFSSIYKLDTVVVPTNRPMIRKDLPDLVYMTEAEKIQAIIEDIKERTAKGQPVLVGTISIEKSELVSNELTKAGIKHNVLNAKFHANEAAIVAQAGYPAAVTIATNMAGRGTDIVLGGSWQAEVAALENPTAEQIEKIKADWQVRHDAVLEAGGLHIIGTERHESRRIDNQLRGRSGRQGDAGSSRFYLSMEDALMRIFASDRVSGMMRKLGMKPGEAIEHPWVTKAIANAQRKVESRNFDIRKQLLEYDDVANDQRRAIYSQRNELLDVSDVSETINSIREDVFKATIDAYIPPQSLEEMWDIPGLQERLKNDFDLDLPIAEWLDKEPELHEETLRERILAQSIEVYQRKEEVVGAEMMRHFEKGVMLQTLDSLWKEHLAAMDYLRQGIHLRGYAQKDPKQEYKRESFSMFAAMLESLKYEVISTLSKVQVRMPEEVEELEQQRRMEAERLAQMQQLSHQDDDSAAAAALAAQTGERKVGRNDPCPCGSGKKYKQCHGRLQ

Regarding `CCOC(=O)CNC(=O)N1CCN(c2ncccn2)CC1`, the Percent Effect is -2.75% in test [1]; 7.79% in test [2]; -0.383% in test [3]; 6.61% in test [4]; 4.03% in the test with Trypanosoma cruzi; -13.8% in test [5]. In addition, the Percent Effect is 9.65% in [6]; 14.3% in the test listed under Homo sapiens; 5.38% in test [7]; 13.6% in test [8]; -4.38% in test [9].

For the compound `O=C(CN1CCC(c2cccc(F)c2)C1)NCC(F)(F)F` (stereo unspecified), the Percent Effect in test [1] is -0.194%; in [2], 18.4%; in [3], -1.43%; in [4], -3.51%; with Trypanosoma cruzi, 3.57%; in [5], -1.15%. The Percent Effect was 18.1% in [6]; 36.1% in the test filed under Homo sapiens; 6.37% in test [7]; 21.9% in [8]; -8.57% in test [9].

With `CCn1nc(CC(C)C)cc1C(=O)NCCn1cccc1`, the Percent Effect is -6.33% in test [1]; -1.39% in test [2]; 1.75% in test [3]; 1.17% in [4]; -3.01% in the test with Trypanosoma cruzi; -3.09% in test [5]. Moreover, the Percent Effect is 11.6% in test [6]; -24.3% in the test filed under Homo sapiens; 0% in [7]; -2.56% in test [8]; 1.57% in [9].

For the compound `CCc1nccn1C1CCCN(C(=O)c2cn3cccnc3n2)C1` (stereo unspecified), the Percent Effect in test [1] is -1.83%; in test [2], 2.7%; in test [3], -8.93%; in test [4], 1.79%; in the test with Trypanosoma cruzi it was -2.17%; in test [5], 2.81%. Further, the Percent Effect in [6] was -3.96%; in the test filed under Homo sapiens, -7.1%; in test [7] it was 1.48%; in [8] it was -1.24%; in [9], 1.22%.

As to `O=C(Cn1cnnn1)N1CCCCC1Cn1cccn1` (stereo unspecified), the Percent Effect in [1] is -4.89%; in [2] it was 5.06%; in test [3] it was -3.21%; in test [4] it was -2.69%; in the test on Trypanosoma cruzi, -6.52%; in test [5], -3.04%. Moreover, the Percent Effect in test [6] is 0.901%; in the test filed under Homo sapiens it was 25.2%; in test [7] it was -3.45%; in test [8], -11.4%; in [9], -5.05%.

On to `CSCCC1c2nc[nH]c2CCN1Cc1cc(Cl)ccc1O` (stereo unspecified), for which the Percent Effect in test [1] is -4.06%; in test [2], -2.67%; in test [3] it was -4.48%; in test [4], 3.19%; in the test on Trypanosoma cruzi, 2.63%; in test [5], 0.521%. Also, the Percent Effect was 18.3% in test [6]; 35.7% in the test filed under Homo sapiens; 12.6% in test [7]; 23.5% in test [8]; -0.295% in test [9].

`O=C(c1ccc(F)c(F)c1)N1CCCC(Nc2ccc(F)cc2)C1` (stereo unspecified): the Percent Effect is -2.99% in [1]; -2.7% in test [2]; -4.26% in test [3]; 1.48% in [4]; 6.56% in the test on Trypanosoma cruzi; -2.86% in test [5]. The Percent Effect in test [6] was 2.59%; in the test filed under Homo sapiens it was 19.7%; in test [7] it was 6.88%; in test [8] it was 7.32%; in [9], -2.35%.

For `Cc1cnn(CC2CN(Cc3nnc(-c4occc4C)o3)CCO2)c1` (stereo unspecified), the Percent Effect is -3.52% in test [1]; 10.8% in test [2]; 142% in test [3]; -3.99% in test [4]; 3.06% in the test on Trypanosoma cruzi; -0.924% in test [5]. Moreover, the Percent Effect in test [6] was -0.898%; in the test listed under Homo sapiens, 16%; in test [7] it was 7.92%; in test [8], 23.2%; in test [9], -5.94%.

As to `CCOCC1CN(Cc2ccoc2)Cc2ncn(CC3CC3)c21` (stereo unspecified), the Percent Effect in test [1] was -8.23%; in test [2], -2.7%; in test [3], 0.834%; in [4], 4.02%; in the test with Trypanosoma cruzi, -2.34%; in test [5], -0.833%. Besides, the Percent Effect in test [6] is 10.1%; in the test filed under Homo sapiens, 3.58%; in test [7], 4.95%; in [8], -1.22%; in test [9], -0.436%.

For `CC(NC(=O)c1nc(=O)[nH][nH]1)c1ccc(OCC2CC2)c(F)c1` (stereo unspecified), the Percent Effect in [1] was -5.77%; in [2], 10.5%; in test [3], -0.945%; in [4], -1.85%; in the test on Trypanosoma cruzi it was 4.58%; in test [5], -3.55%. The Percent Effect is 4.7% in test [6]; 4.1% in the test listed under Homo sapiens; 5.32% in [7]; 10.4% in [8]; -13.1% in [9].

As for `Cc1cnn(C2CN(Cc3nc(C(C)(C)C)no3)C2)c1`, the Percent Effect in test [1] was -0.455%; in [2], 23.4%; in test [3], -7.8%; in [4], -0.55%; in the test on Trypanosoma cruzi, 3.56%; in [5] it was 2.49%. Further, the Percent Effect in test [6] was 7.09%; in the test filed under Homo sapiens, 29.8%; in [7] it was 8.74%; in test [8], 14.6%; in [9], -6.23%.
